Test results: ChEMBL document CHEMBL1157539, “Thousands of chemical starting points for antimalarial lead identification” (Nature, 2010)

Tests used:
Assay type in all cases: functional
Plasmodium falciparum [1] = experiment: GSK_TCMDC: Inhibition of Plasmodium falciparum 3D7 in whole red blood cells, using parasite LDH activity as an index of growth. Test compounds present at 2uM
Plasmodium falciparum [2] = experiment: GSK_TCMDC: Inhibition of Plasmodium falciparum Dd2 in whole red blood cells, using parasite LDH activity as an index of growth. Test compounds present at 2uM
HepG2 = experiment: GSK_TCMDC: Percent inhibition of human HepG2 cell line. Test compounds present at 10uM.

| Compound | Inhibition (Plasmodium falciparum [1]) [%] | Inhibition (Plasmodium falciparum [2]) [%] | Inhibition (HepG2) [%] |
| --- | --- | --- | --- |
| CCN(CC)CCN(Cc1ccc(-c2ccc(Cl)cc2)cc1)C(=O)Cn1c(CCc2cccc(F)c2F)nc(=O)c2ccccc21.O=C(O)C(O)C(O)C(=O)O | 100 | 75 | 45 |
| O=C(CCc1c[nH]cn1)Nc1cccc(-c2ccc(-c3nc4ccccc4[nH]3)s2)c1 | 92 | 37 | 11 |
| O=C(Nc1ccc(OC2CCN(Cc3ccsc3)C2)c(Cl)c1)c1cccs1.O=C(O)C(F)(F)F (stereo unspecified) | 91 | 87 | 0 |
| CC(C)(C)CCN1CCC(NC(=O)c2ccc(-c3cccc(C(F)(F)F)c3)s2)CC1.O=C(O)C(F)(F)F | 93 | 88 | 95 |
| COc1ccc2ncc(F)c(CCN3CC[C@H](NCc4cc(C#N)c5c(c4)OCCO5)[C@H](O)C3)c2c1 | 96 | 47 | 51 |
| COc1cccc(C(O)CNc2ccnc(Nc3cccc(-c4csc(C)n4)c3)n2)c1 (stereo unspecified) | 99 | 73 | 38 |
| O=[N+]([O-])c1cc(/C=N/Nc2nc3nonc3nc2Nc2ccc(F)cc2)c(Cl)cc1Cl | 98 | 13 | 5 |
| Cl.Nc1c2c(nc3cc(NC(=O)c4ccc([N+](=O)[O-])cc4)ccc13)CCCC2 | 100 | 58 | 11 |
| CC(C)(C)c1ccc(CN2CCC(CNC(=O)c3cc(-c4ccccc4)nc4ccccc34)CC2)cc1 | 89 | 36 | 33 |
| CC(Cc1ccc(OCCN2CCN(c3cccc(Cl)c3)CC2)cc1)NCC(O)c1cccc(Cl)c1.Cl (stereo unspecified) | 93 | 91 | 48 |
| COc1cc2nc(NCC3CCN(c4nc(N)c5cc(OC)c(OC)cc5n4)CC3)nc(N)c2cc1OC | 92 | 73 | 12 |
| CS(=O)(=O)O.FC(F)(F)COc1c(CNCCCCCCNCc2ccc3ccccc3c2OCC(F)(F)F)ccc2ccccc12 | 100 | 79 | 100 |
| COc1ccc2nc(C)cc(N/N=C/C=C/c3ccccc3)c2c1 | 100 | 100 | 27 |
| Cc1cccc2nc(-c3ccc(-c4ccc(CNCc5ccccc5)cc4)cc3)[nH]c12.O=C(O)C(F)(F)F | 99 | 90 | 5 |
| CC(=O)Nc1nc(C(=O)Nc2cccc(-c3cccc(-c4nc5cccc(C)c5[nH]4)c3)c2)cs1 | 100 | 94 | 28 |
| CC1(C)S(=O)(=O)CC(O)CS1(=O)=O | 98 | 9 | 8 |
| CC1CCCN1Cc1ccc(-c2ccc3c(=O)cc(CCc4cccc(F)c4F)n(CC(=O)N(C)Cc4ccc(-c5ccc(C(F)(F)F)cc5)cc4)c3n2)cc1.O=C(O)C(O)C(O)C(=O)O (stereo unspecified) | 100 | 91 | 0 |
| CN(C)Cc1ccc(-c2cccc(NC(=O)c3cccc(Cl)c3)c2)cc1.O=C(O)C(F)(F)F | 96 | 12 | 18 |
| Cc1ccccc1C1CCN(C2CCC(NC(=O)c3ccc(-c4ccccn4)s3)CC2)CC1 (stereo unspecified) | 87 | 17 | 32 |
| O=C(Nc1ccccc1)c1c[nH]cn1 | 92 | 0 | 0 |
| COc1ccc(Cl)cc1NC(=O)Nc1ccnc2ccccc12 | 100 | 44 | 13 |
| CCN(CC)C(=S)N/N=C1/C(=O)Nc2c(C)cccc21 | 94 | 69 | 28 |
| COc1ccc(C2CC(c3ccccc3)=NN2C(=O)c2ccc(Br)o2)cc1 (stereo unspecified) | 96 | 45 | 6 |
| O=C(Cc1ccccc1)NC(Nc1ccc([N+](=O)[O-])cc1)C(Cl)(Cl)Cl (stereo unspecified) | 99 | 100 | 21 |
| COc1ccc(C(C(=O)NC2CCN(C[C@H](O)c3ccnc4ccc(OC)cc34)CC2)N2CCN(c3ccc([N+](=O)[O-])cc3)CC2)cc1 (stereo partly specified) | 99 | 80 | 17 |
| Cc1cccc2nc(-c3ccc(-c4ccc(CNCc5cnn(-c6ccccc6)n5)cc4)cc3)[nH]c12.O=C(O)C(F)(F)F | 100 | 99 | 35 |
| COc1cc(/C=C/C(=O)NCC(CCNc2cc(=O)c3ccccc3[nH]2)NCc2cc(Br)cc(Br)c2)cc(OC)c1 (stereo unspecified) | 90 | 28 | 0 |
